Results taken from PubChem BioAssay (NCI).
About 79,000 compounds went through this panel and 15% of them were active in at least one assay; those are over-represented in the sample as a whole. Values without a mark were called inactive. Active and inactive are the calls of the source. No stated cut-off is given here; in the data, active means growth inhibition above about 70%; inactive means the rest. Where a SMILES comes first, the peptide text is derived from it. The star is where a group is joined. Boc = CC(C)(C)OC(=O)*; OcHex = C1CCC(O*)CC1

Experiments:
[1] = NCI Yeast Anticancer Drug Screen. Data for the rad50 strain (AID 155);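 further: 0% = growth of vehicle-only cultures of the same strain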; settings: S. cerevisiae rad50 strain growth inhibition; at 50.0 µM; stronger effect = higher value
Procedure, shortened: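 Cells are treated with compound, grown, and their growth is then scored against vehicle-only cultures of the same repair-deficient yeast strain.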

[2] = NCI Yeast Anticancer Drug Screen. Data for the mec2-1 strain (AID 157); settings: S. cerevisiae mec2-1 strain, at 50.0 µM, stronger effect = higher value
Procedure, shortened: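 Compounds were applied to mec2-1 yeast cells. Their growth was then compared with that of vehicle-treated cultures to give growth inhibition.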

[3] = NCI Yeast Anticancer Drug Screen. Data for the sgs1 mgt1 strain (AID 161);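 further: 0% = growth of cultures given vehicle only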; settings: S. cerevisiae sgs1 mgt1 strain, at 50.0 µM, stronger effect = higher value
Procedure, shortened: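 Yeast cells carrying a defined DNA-repair defect were exposed to test compounds. Growth inhibition was measured relative to vehicle-treated controls.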

[4] = NCI Yeast Anticancer Drug Screen. Data for the cln2 rad14 strain (AID 165);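 further: 0% = growth equal to vehicle treated cultures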; settings: S. cerevisiae cln2 rad14 strain, at 50.0 µM, stronger effect = higher value
Procedure, shortened: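 Strain: cln2 rad14 yeast, altered in cell cycle control and DNA damage repair. Read-out: growth inhibition vs vehicle.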

[5] = NCI Yeast Anticancer Drug Screen. Data for the bub3 strain (AID 167); settings: S. cerevisiae bub3 mutant strain, at 50.0 µM, stronger effect = higher value
Procedure, shortened: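 Part of a panel of yeast mutants defective in DNA damage repair or cell cycle regulation. Each strain is grown with compound, and inhibition is calculated relative to solvent-treated cultures.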

[6] = NCI Yeast Anticancer Drug Screen. Data for the mlh1 rad18 strain (AID 175); settings: S. cerevisiae mlh1 rad18 strain growth inhibition; at 50.0 µM; stronger effect = higher value
Procedure, shortened: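 A repair-deficient yeast strain is exposed to test compound, and growth is scored relative to vehicle-treated controls.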

COc1ccc(C2OCC(c3ccccc3)O2)cc1 (stereo not given)
growth inhibition [1]: -13.4%
growth inhibition [2]: -7.65%
growth inhibition [3]: -18.5%
growth inhibition [4]: -37%
growth inhibition [5]: 3.15%
growth inhibition [6]: -29.1%

CCOC(=O)Cc1cccnc1
growth inhibition [1]: -27.6%
growth inhibition [2]: -40%
growth inhibition [3]: -14.1%
growth inhibition [4]: 16.5%
growth inhibition [5]: -12.2%
growth inhibition [6]: -3.4%

O=C1C(OC(=O)c2ccccc2)=C(OC(=O)c2ccccc2)C(=O)C(OC(=O)c2ccccc2)=C1OC(=O)c1ccccc1
growth inhibition [1]: -7.15%
growth inhibition [2]: -1.25%
growth inhibition [3]: 13.8%
growth inhibition [4]: -22.8%
growth inhibition [5]: 2.85%
growth inhibition [6]: 2.75%

CCOC(=O)CCC(C(=O)OCC)N1C(=O)c2ccccc2C1=O (stereo not given)
growth inhibition [1]: 1%
growth inhibition [2]: 6.75%
growth inhibition [3]: 8.25%
growth inhibition [4]: 11.8%
growth inhibition [5]: 23.8%
growth inhibition [6]: -1.7%

CC1CCCCN1C(CC(=O)c1ccccc1)C(=O)c1ccccc1 (stereo not given)
growth inhibition [1]: 21.4%
growth inhibition [2]: 24.1%
growth inhibition [3]: 8.55%
growth inhibition [4]: 17.1%
growth inhibition [5]: 18.4%
growth inhibition [6]: 38.7%

O=C(c1cccc(Cl)c1)c1cccc2ccccc12
growth inhibition [1]: -1.7%
growth inhibition [2]: 5.6%
growth inhibition [3]: 19.6%
growth inhibition [4]: -37%
growth inhibition [5]: 41.9%
growth inhibition [6]: -10.2%

COC(=O)C1=C(C)N(NC(N)=O)C2(N)N(NC(N)=O)C(C)=C(C(=O)OC)C12C#N (stereo not given)
growth inhibition [1]: -23.5%
growth inhibition [2]: -11.6%
growth inhibition [3]: -44.6%
growth inhibition [4]: 5.8%
growth inhibition [5]: 2.55%
growth inhibition [6]: -16.4%

CCOC(=O)C(c1ccccc1)N(CCCN(CC)CC)c1ccccc1 (stereo not given)
growth inhibition [1]: -10.8%
growth inhibition [2]: -3.25%
growth inhibition [3]: 1.6%
growth inhibition [4]: -9.1%
growth inhibition [5]: 5.15%
growth inhibition [6]: 0.45%

COc1cc(/C=N/NC(=O)C(=O)N/N=C/c2cc(OC)c(OC)c(OC)c2)cc(OC)c1OC
growth inhibition [1]: -20.4%
growth inhibition [2]: -34.1%
growth inhibition [3]: -24.7%
growth inhibition [4]: 3.9%
growth inhibition [5]: -20%
growth inhibition [6]: -21.1%

CCOc1ccc(/C(Cl)=C(\C=O)c2ccc(OC)c(OC)c2)cc1OCC
growth inhibition [1]: -0.1%
growth inhibition [2]: -4.8%
growth inhibition [3]: 3.25%
growth inhibition [4]: -2.2%
growth inhibition [5]: -3.6%
growth inhibition [6]: 2.55%

CCC(C)CNCCO (stereo not given)
growth inhibition [1]: 24.6%
growth inhibition [2]: -7.1%
growth inhibition [3]: 5.7%
growth inhibition [4]: 0.35%
growth inhibition [5]: -6.25%
growth inhibition [6]: 11.3%

CCOC(=O)c1cccc(N)c1
growth inhibition [1]: -9.6%
growth inhibition [2]: -22.2%
growth inhibition [3]: -25%
growth inhibition [4]: -6.35%
growth inhibition [5]: -12.5%
growth inhibition [6]: -6.8%

Cc1cc(Sc2ccccc2)nc2ccccc12
growth inhibition [1]: 8.5%
growth inhibition [2]: -12.2%
growth inhibition [3]: 41.6%
growth inhibition [4]: 4.1%
growth inhibition [5]: 48.5%
growth inhibition [6]: 12.3%

CC1C(c2ccccc2O)c2cc3c(cc2OC1N1CCOCC1)OCO3 (stereo not given)
growth inhibition [1]: -24.9%
growth inhibition [2]: -13.6%
growth inhibition [3]: 7.45%
growth inhibition [4]: -5.75%
growth inhibition [5]: -18.2%
growth inhibition [6]: -29.1%

CCC(=O)C1C(=O)CC(=O)C(C)C1c1ccccc1OC (stereo not given)
growth inhibition [1]: -14.8%
growth inhibition [2]: -6.6%
growth inhibition [3]: 4.5%
growth inhibition [4]: 38.5%
growth inhibition [5]: 27.8%
growth inhibition [6]: 10.4%

O=c1[nH]c(-c2ccc(Cl)cc2)cs1
growth inhibition [1]: -1.25%
growth inhibition [2]: -14.8%
growth inhibition [3]: -7%
growth inhibition [4]: -5.65%
growth inhibition [5]: -19.9%
growth inhibition [6]: -16.1%

O=C(NCCCCCCCCCNC(=O)C12CC3CC(CC(C3)C1)C2)C12CC3CC(CC(C3)C1)C2
growth inhibition [1]: 23.2%
growth inhibition [2]: 9.2%
growth inhibition [3]: 21.7%
growth inhibition [4]: 29.5%
growth inhibition [5]: -1.55%
growth inhibition [6]: 28.4%

C#Cc1c(C)c(/C=C/C(C)=C/C=C/C(C)=C/C(=O)OC)n(C)c1C
growth inhibition [1]: 12.2%
growth inhibition [2]: 4.7%
growth inhibition [3]: 20.3%
growth inhibition [4]: 10.8%
growth inhibition [5]: 23.6%
growth inhibition [6]: 23.4%

CC1(C#N)C(C#N)(C#N)C1(C#N)C#N
growth inhibition [1]: -0.05%
growth inhibition [2]: -3.35%
growth inhibition [3]: -10.8%
growth inhibition [4]: -13.2%
growth inhibition [5]: -30.1%
growth inhibition [6]: -21.1%

C=C1C(=O)OC(CCCCCCCCCCCCCC(C)=O)[C@H]1C(=O)O (stereo not given in full)
growth inhibition [1]: 10.2%
growth inhibition [2]: -9.75%
growth inhibition [3]: 22.1%
growth inhibition [4]: 4.85%
growth inhibition [5]: -10.9%
growth inhibition [6]: 9.8%

O=C(CC(c1ccccc1)C(Br)[N+](=O)[O-])c1ccccc1 (stereo not given)
growth inhibition [1]: 27.6%
growth inhibition [2]: -0.35%
growth inhibition [3]: 36.6%
growth inhibition [4]: -9.9%
growth inhibition [5]: 40%
growth inhibition [6]: 32.4%

CC1=C(CCC(C)CO)OC2CC3C4CC=C5CC(O)CCC5(C)C4CCC3(C)C12 (stereo not given)
growth inhibition [1]: 19.1%
growth inhibition [2]: -0.65%
growth inhibition [3]: 43.4%
growth inhibition [4]: 9.95%
growth inhibition [5]: 6.3%
growth inhibition [6]: 0.85%

COc1ccc(C(O)(c2ccccc2C)c2ccccc2OC)cc1 (stereo not given)
growth inhibition [1]: 16.1%
growth inhibition [2]: -2.4%
growth inhibition [3]: 4.2%
growth inhibition [4]: -10.8%
growth inhibition [5]: 20.7%
growth inhibition [6]: 27.9%

Cc1ccc(C(O)c2ccccc2)cc1 (stereo not given)
growth inhibition [1]: 25.4%
growth inhibition [2]: 6.55%
growth inhibition [3]: 17.4%
growth inhibition [4]: -61.6%
growth inhibition [5]: 1.4%
growth inhibition [6]: 9.5%

CC(C)c1ccc(O)c(Cc2cc(C(C)C)cc(Cc3cc(C(C)C)ccc3O)c2O)c1
growth inhibition [1]: -14.3%
growth inhibition [2]: -3.2%
growth inhibition [3]: -10.2%
growth inhibition [4]: 4.6%
growth inhibition [5]: 1.1%
growth inhibition [6]: -3.25%

COc1cc(O)c(C(C)c2ccccc2)cc1N=O (stereo not given)
growth inhibition [1]: -9.45%
growth inhibition [2]: -11.6%
growth inhibition [3]: -4.4%
growth inhibition [4]: 4.15%
growth inhibition [5]: 11.8%
growth inhibition [6]: -6.15%

CC(C)CC(NC(=O)OC(C)(C)C)C(=O)NC(CCC(=O)OC1CCCCC1)C(N)=O (stereo not drawn) (Boc-Leu-Glu(OcHex)-NH2; configuration not given here)
growth inhibition [1]: -4.8%
growth inhibition [2]: -12.4%
growth inhibition [3]: -8%
growth inhibition [4]: 1.5%
growth inhibition [5]: 3.4%
growth inhibition [6]: 8.75%

COc1cccc(C2CC(C)=Nc3c(ccc4c3C(=O)c3ccccc3C4=O)N2)c1O (stereo not given)
growth inhibition [1]: 1.2%
growth inhibition [2]: 17.9%
growth inhibition [3]: 24.6%
growth inhibition [4]: 7.8%
growth inhibition [5]: 11.8%
growth inhibition [6]: 14.8%

Cc1cc(N)ccc1[N+](=O)[O-]
growth inhibition [1]: 2.2%
growth inhibition [2]: 31%
growth inhibition [3]: 9%
growth inhibition [4]: -29.1%
growth inhibition [5]: 11.7%
growth inhibition [6]: 1.75%

CCOC(=O)c1c(NNc2ccccc2)nc2ccccc2c1-c1ccccc1
growth inhibition [1]: 25.1%
growth inhibition [2]: -2.05%
growth inhibition [3]: 11.1%
growth inhibition [4]: 22.4%
growth inhibition [5]: -10.3%
growth inhibition [6]: -1.7%

ONc1ncnc2[nH]cc(Br)c12
growth inhibition [1]: 4%
growth inhibition [2]: -6.8%
growth inhibition [3]: -5.65%
growth inhibition [4]: 2.6%
growth inhibition [5]: -4.5%
growth inhibition [6]: 9.7%

CC1(C)OC2(C)CCC1C1C2N1C(=O)Nc1cccc(Cl)c1 (stereo not given)
growth inhibition [1]: -4.05%
growth inhibition [2]: -13.8%
growth inhibition [3]: -2.25%
growth inhibition [4]: -2.45%
growth inhibition [5]: -7.9%
growth inhibition [6]: -18.5%

c1ccc(CNCCN(Cc2ccccc2)Cc2ccccc2)cc1
growth inhibition [1]: 31.6%
growth inhibition [2]: -1.8%
growth inhibition [3]: 36.4%
growth inhibition [4]: -11.8%
growth inhibition [5]: 30.4%
growth inhibition [6]: 25.7%

CCN(CC)CC(C)C(O)(Cc1ccccc1)c1ccc(Cl)cc1 (stereo not given)
growth inhibition [1]: 21.4%
growth inhibition [2]: 17.6%
growth inhibition [3]: 27.9%
growth inhibition [4]: 33.5%
growth inhibition [5]: 10.1%
growth inhibition [6]: 17.4%

COc1ccc(/C=C(\C#N)c2ccccc2NC(C)=O)cc1
growth inhibition [1]: 6.9%
growth inhibition [2]: 7.4%
growth inhibition [3]: -2.95%
growth inhibition [4]: -42.8%
growth inhibition [5]: -10.5%
growth inhibition [6]: 19.8%

O=C1C=C(Nc2nc(C(=O)O)cc(=O)[nH]2)c2ccccc2C1=O
growth inhibition [1]: 8.7%
growth inhibition [2]: -15.2%
growth inhibition [3]: -29.3%
growth inhibition [4]: 15.9%
growth inhibition [5]: -25.6%
growth inhibition [6]: -24.6%

CCOC(=S)SCc1cc(C(C)(C)C)c(O)c(C(C)(C)C)c1
growth inhibition [1]: 2.7%
growth inhibition [2]: 14.4%
growth inhibition [3]: 20.2%
growth inhibition [4]: -20.2%
growth inhibition [5]: 1.15%
growth inhibition [6]: 1.8%

COC(=O)C([O][Ge]([CH3])([CH3])[CH3])c1ccccc1 (stereo not given)
growth inhibition [1]: 8.75%
growth inhibition [2]: -15.1%
growth inhibition [3]: -1.5%
growth inhibition [4]: 21.2%
growth inhibition [5]: -12.9%
growth inhibition [6]: -12.7%

COc1cc2cc3c4ccc(OC)c(OC)c4cc[n+]3c(C)c2cc1OC (tested in a mixture with another compound)
growth inhibition [1]: 98.1% (active)
growth inhibition [2]: 97.7% (active)
growth inhibition [3]: 98.8% (active)
growth inhibition [4]: 98.4% (active)
growth inhibition [5]: 98.2% (active)
growth inhibition [6]: 98% (active)

CCOCC(=O)O
growth inhibition [1]: -15.1%
growth inhibition [2]: -1.25%
growth inhibition [3]: 9.15%
growth inhibition [4]: -32.2%
growth inhibition [5]: 39.2%
growth inhibition [6]: -1.25%
